# Results reported in PubChem BioAssay AID1910 (Broad Institute, 2009).
# Among all 300,000 compounds or so, about 950 (0.32%) were called active. The list comes from a sample in which actives are over-represented; it also holds similar structures and randomly drawn compounds. A number with no mark means an inactive call.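 Rule for the calls: active = mean activation of at least 10% of the iron chelator positive control signal, with at least half of replicates also reaching 10%; inconclusive = mean and replicate majority disagree about reaching 10%; inactive = mean and most replicates under 10%.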
# Experiment: hypoxia response element reporter activation – cell-based, U2OS HRE-luciferase, luminescence, primary screen (AID 1910)
# Details: stronger effect = higher value, screened at 7.5 µM (by protocol), normalized: DMSO 0%, desferrioxamine 100%
row,Structure (SMILES),activation
1,COc1cccc(NC(=O)CSc2nccn(-c3ccc4c(c3)OCCO4)c2=O)c1,0.704%
2,COc1ccc(C(C#N)(CC(=O)O)c2cnccn2)cc1OC (stereo not given),-0.732%
3,O=C(N[C@@H](Cc1ccccc1)C(=O)OCc1ccccc1)c1nc[nH]c1C(=O)NC1CCNCC1,1.06%
4,CN1CCCC(OC(=O)COc2ccc(Br)cc2)C1 (stereo not given),-0.189%
5,COc1ccc(CCNC(=O)CSc2nc(-c3ccc(OC)c(OC)c3)ccc2C#N)cc1,225% (active)
6,O=C(Nc1ccc(S(=O)(=O)Nc2ncccn2)cc1)c1cncc(Br)c1,-1.84%
7,CS(=O)(=O)n1nc(-c2ccccc2)nc1NCc1ccco1,16.1% (active)
8,O=C(CSc1nnc2c(n1)[nH]c1ccccc12)NC1CCCCC1,0.503%
9,COc1cc(CNC2CCCC2)c(Br)cc1OCc1ccccc1,-0.706%
10,C/C=C/c1ccc(OCC(=O)OCC(=O)Nc2c(C)nn(-c3ccccc3)c2C)c(OC)c1,0.205%
11,COc1ccc(S(=O)(=O)NCC(c2ccc(C)cc2)N2CCN(C)CC2)cc1OC (stereo not given),-0.0703%
12,COc1ccc(-c2cc(C(F)(F)F)nc(SCC(=O)Nc3ccc4c(c3)OCO4)n2)cc1OC,-1.49%
13,Cc1ccc2nc(SCC(=O)N3CCN(c4ccccc4)CC3)nc(=O)n2c1,-0.536%
14,CCCn1nc(C(=O)NNC(=O)CCOc2ccccc2OCC)c2ccccc2c1=O,0.594%
15,COc1ccccc1CCNS(=O)(=O)c1cc2c3c(c1)C(C)C(=O)N3CCC2 (stereo not given),80.8% (active)
16,COc1ccc(Cl)cc1NC(=O)CN(C)C(=O)c1cc(-c2cccs2)nn1-c1ccccc1,1.06%
17,O=c1[nH]snc1-c1c(Cl)cccc1Cl,-0.133%
18,Cc1cc(C)c(C)c(S(=O)(=O)Nc2cccnc2)c1C,-0.0811%
19,Oc1ccc(Br)cc1/C=N/Nc1ccccn1,90.5% (active)
20,O=C(CSCc1ccc(Br)cc1)Nc1ccc(S(=O)(=O)N2CCCCCC2)cc1,-0.637%

row,Structure (SMILES),activation
1,CC1CCc2[nH]c3ccc(C(=O)N(C)CC(=O)Nc4cccc(F)c4)cc3c2C1 (stereo not given),0.749%
2,O=C(N/N=C/c1ccccc1O)C1CCCC1,0.236%
3,C=CCNC(=O)/C=C/c1ccc(C(C)C)cc1,2.38%
4,O=C(CCCO)N/N=C/c1cc(Br)ccc1O,-1.18%
5,COc1ccc(C#Cc2c(-c3ccc(OC)cc3)oc3ccc(-c4ccc5c(c4)OCO5)cc23)cc1,2.6%
6,Oc1ccc(CN2CCN(c3ncccn3)CC2)cc1,-0.81%
7,CCS(=O)(=O)Nc1cc(C(=O)OC)ccc1C(=O)OC,-0.124%
8,Cc1c(Cl)c([N+](=O)[O-])nn1Cc1ccc(C(=O)N/N=C\c2cc(Cl)ccc2O)o1,49.6% (active)
9,O=C(NC1CCCCC1)c1cc(C2CC2)on1,1.35%
10,Cc1ccc2nnn(Cc3cccc(C(C)(C)C)c3O)c2c1,-0.574%
11,COc1ccc(CCNC(=O)CSc2nnc3ccc(-c4ccncc4)nn23)cc1,-0.329%
12,CCN(CC)c1ccc(/C=N/NC(=O)c2cnccn2)c(O)c1,95.3% (active)
13,COc1cccc(N2CC(C(=O)NCc3n[nH]c(=O)c4ccccc34)CC2=O)c1 (stereo not given),3.45%
14,CCN1CCN(C(c2cccnc2)c2cc(Cl)c3cccnc3c2O)CC1 (stereo not given),1.75%
15,Oc1ccc(/C=N/Nc2ccc(C(F)(F)F)cn2)cc1O,2.36%
16,O=C(Nc1cccc(F)c1)c1coc(=O)c(Br)c1,0.54%
17,Cc1nc2ccccc2nc1N/N=C/c1ccc(O)cc1O,15.9% (active)
18,Nc1nonc1-n1nnc(C(=O)N/N=C/c2ccccc2O)c1CN1CCCC1,-0.146%
19,COc1ccc(N2C(=O)CNC2=S)cc1,-0.317%
20,C=CCOc1ccc(/C=C/C(=O)OCC(=O)NC(C)c2ccc(F)cc2)cc1 (stereo not given),-1.98%

row,Structure (SMILES),activation
1,NC(=O)c1ccsc1NC(=O)COC(=O)Cc1n[nH]c(=O)c2ccccc12,0.145%
2,Cc1ccc(OCc2cc(C(=O)N(C)CCc3ccccc3)no2)cc1C,4.07%
3,Cc1cccc(CCNC(=O)Cn2ncc3c([nH]c4ccc(C)cc43)c2=O)c1,67.3% (active)
4,CC(C)COc1ccc(C(=O)OCC(=O)NCCC2=CCCCC2)cc1,0.818%
5,CC(=O)N1CCc2c(sc(NC(=O)CCS(=O)(=O)c3ccc(C)cc3)c2C(N)=O)C1,-0.0953%
6,O=C(Nc1ncccc1O)c1ccc(S(=O)(=O)N2CCCC2)cc1,4.15%
7,CC(=O)Nc1ccccc1NC(=O)c1cc(C)cc(C)c1,-0.124%
8,N#Cc1cccc(Nc2c3c(nc4ccccc24)CCCC3)c1,-0.204%
9,Cc1nc2nc3c(cn2n1)C(=O)CC(c1ccccc1)C3 (stereo not given),842% (active)
10,O=C(COc1coc(CN2CCN(c3ccccc3)CC2)cc1=O)Nc1ccccc1F,0.427%
11,CCN(CC)c1ccc(/C=N/Nc2nc(C)cc(C)n2)c(O)c1,1.77%
12,Nc1ccc(C(=O)NCc2ccccc2)cc1,-0.0134%
13,Nc1nonc1-n1nnc(C(=O)N/N=C/c2cc(Br)ccc2O)c1CSC1=NCCS1,20.7% (active)
14,Cc1ccc(C(C)NC(=O)Cn2nc(C)c([N+](=O)[O-])c2C)cc1 (stereo not given),-0.456%
15,COc1ccc(-n2c(C)csc2=S)cc1,14.5% (active)
16,CC(C)N(c1ccccc1)c1ncnc(NCCC(=O)O)c1[N+](=O)[O-],173% (active)
17,Nn1c(SCC(=O)NC2CCCC2)nnc1-c1ccccc1F,-0.0397%
18,COc1ccc(/C=C(\C#N)C(=O)OCC(=O)N(C)C2CCS(=O)(=O)C2)cc1 (stereo not given),-41.3%
19,CCN(CC(=O)Nc1c(F)cccc1F)C(=O)c1ccc(Sc2nncn2C)c([N+](=O)[O-])c1,0.52%
20,COc1ccc(S(=O)(=O)N2CCOC2CNC(=O)C(=O)NCc2ccncc2)cc1OC (stereo not given),0.131%
